FLuc counter: qHTS profiling assay for firefly luciferase inhibitor/activator using purifed enzyme and Km concentrations of substrates (counterscreen for miR-21 project); Luciferin 4-monooxygenase (Photinus pyralis), P08659; purified FLuc, Km substrates, luminescence inhibition; Potency, µM (titrated, usually from 57.5 µM), most hits filed as inhibitors; hit rate 6.9% among 360,000; AID 588342, 2011; further: nearly all actives have a fitted effect of over 55% in size
Target sequence (P08659 whole entry, looked up): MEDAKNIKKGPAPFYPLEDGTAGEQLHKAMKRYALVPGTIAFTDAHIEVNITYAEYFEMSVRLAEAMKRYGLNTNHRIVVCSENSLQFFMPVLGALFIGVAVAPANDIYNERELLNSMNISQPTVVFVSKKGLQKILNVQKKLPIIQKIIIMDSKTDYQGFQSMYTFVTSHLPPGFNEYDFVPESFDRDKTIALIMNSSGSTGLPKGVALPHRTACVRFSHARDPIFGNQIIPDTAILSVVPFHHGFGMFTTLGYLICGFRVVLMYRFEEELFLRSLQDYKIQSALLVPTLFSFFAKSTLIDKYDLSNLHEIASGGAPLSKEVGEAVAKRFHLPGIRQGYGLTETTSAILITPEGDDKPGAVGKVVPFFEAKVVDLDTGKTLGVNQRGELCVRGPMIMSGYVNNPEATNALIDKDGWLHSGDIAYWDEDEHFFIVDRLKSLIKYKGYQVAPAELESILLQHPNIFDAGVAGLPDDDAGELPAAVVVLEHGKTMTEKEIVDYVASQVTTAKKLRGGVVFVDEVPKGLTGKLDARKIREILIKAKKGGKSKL
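Purified P. pyralis luciferase (10nM final) with 10uM D-luciferin and 10uM ATP (Km levels) in 50mM Tris acetate pH 7.5, 10mM Mg acetate, 0.01% Tween-20, 0.05% BSA; qHTS 6-point titration, ~60 µM downward; luminescence read.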
NPC1 prom act: qHTS Assay for NPC1 Promoter Activators. hit rate 2.4% among 320,000. Potency, µM (highest dose often 9.22 µM), actives largely listed as activators. Huh7 NPC1 promoter luciferase reporter, 24 h; further: nearly all actives have a fitted effect of over 60% in size
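Luminescence from an NPC1 promoter-driven luciferase reporter in stably transfected Huh7 cells was measured after 24 h compound treatment at 37 °C, followed by 10 min ambient incubation with luciferase detection reagent.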
ELG1 genotox: qHTS screen for small molecules that induce genotoxicity in human embryonic kidney (HEK293T) cells expressing luciferase-tagged ELG1. hit rate 1.3% among 330,000. Potency, µM (top dose mostly 46 µM), actives largely listed as activators. HEK293T ELG1-luciferase reporter, luminescence, 16 h; further: nearly all actives have a fitted effect of over 60% in size
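Cells (2,000/well) expressing the ELG1-luciferase fusion are dosed by pin tool and kept 16 hr at 37 °C, 5% CO2. Signal comes from ONE-Glo luciferase reagent after 30 min at room temperature.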
Luc counter: Counterscreen for Luciferase (Kinase-Glo TM) Inhibition; Luciferin 4-monooxygenase (Photuris pensylvanica), Q27757; Kinase-Glo luciferase, ATP luminescence, 8 min; Potency, µM (series often up to 38.3 µM), actives largely listed as inhibitors; hit rate 0.28% among 200,000; AID 1379, 2008; further: nearly all actives have a fitted effect of over 60% in size
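Compounds were added to a substrate mix at pH 7.2 (50 mM imidazole, 10 uM ATP, within the enzyme's linear range), followed by Kinase-Glo detection reagent; luminescence was measured after 8 minutes at ambient temperature.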
SMN2 splice up: qHTS Assay for Enhancers of SMN2 Splice Variant Expression; HEK293 SMN2-luciferase splicing reporter, luminescence, 30-36 h; Potency, µM (highest dose often 46.1 µM), usual class: activators; hit rate 2.8% among 210,000; AID 1458, 2008; further: nearly all actives have a fitted effect of over 55% in size
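HEK293 cells carry an SMN2 minigene-luciferase reporter in which exon 7 inclusion puts luciferase in frame. Cells were seeded at 2000 cells/well, attached for 10-12 hours, then exposed to compounds for 30-36 hours at 37C before ONE-Glo luminescence.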
Rab9 promoter act: qHTS Assay for Rab9 Promoter Activators; Potency, µM (titrated, usually from 9.22 µM), actives largely listed as activators; AID 485297, 2010; hit rate 2.8% among 320,000; Huh7 Rab9 promoter-luciferase reporter, luminescence, 24 h; further: nearly all actives have a fitted effect of over 60% in size
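Rab9 promoter-driven luciferase in stably transfected Huh7 cells; 1500 cells/well rested 2 h, exposed to compound in DMSO for 24 h at 37 °C, 5% CO2. Luminescence read 10 min after adding luciferase reagent at ambient temperature.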
Hits are given with their value; i = inactive; ? = inconclusive; nt = no result shown; [ ] = another dose, or the depositor's remark. The list is not random: actives were taken first. Their share in the collection is about 7.5%. The call rests on the fitted dose curve; in most records, active means well fitted curve in the direction sought with a large enough effect; inconclusive means small, poorly fitted or top-dose-only effect, or another doubt; inactive means no such curve, though single readings can be large; an effect the other way counts as inactive or inconclusive.

SMILES | FLuc counter | NPC1 prom act | ELG1 genotox | Luc counter | SMN2 splice up | Rab9 promoter act
COc1cccc(C(=S)N2CCOCC2)c1OS(=O)(=O)c1ccc(Cl)cc1 | i | i | i | nt | nt | i
NNC(=O)Cn1c(COc2ccc(Cl)cc2)nc2ccccc21 | 12µM | i | i | i | i | i
Cc1ccccc1CNC(=O)CCC(=O)N1CCOc2ccc(Cl)cc21 | i | i | i | nt | nt | i
O=C(c1cnc2cc(-c3ccccc3)nn2c1)c1cc([N+](=O)[O-])ccc1O | ? | nt | nt | nt | i | nt
COc1ccc(C(=O)OCc2cc(=O)n3c(C)csc3n2)cc1F | ? | 4µM | ? | nt | nt | 2.2µM
CC(C)(C)c1ccc(-c2noc(CNC(=O)c3ccco3)n2)cc1 | 15.1µM | i | i | nt | nt | i
Oc1ccccc1-c1cc(-c2cccc(F)c2)n[nH]1 | 5.4µM | i | ? | i | ? | i
NS(=O)(=O)c1ccc(N/N=C/c2cn(-c3ccccc3)nc2-c2cccs2)cc1 | 10.7µM | i | i | nt | nt | i
CCCCc1ccc(/C=C2\C(=O)c3ccccc3C(O)=C2C(=O)OCC)cc1 | 11µM | i | i | i | i | i
CC(=O)c1cccc(NC(=O)CSc2ccc(-c3ccco3)nn2)c1 | 23.9µM | i | i | nt | nt | i
CC[C@@H](C)[C@@H](C(=O)Nc1ccc(C)cc1)N1Cc2ccccc2C1=O | i | nt | nt | nt | i | nt
COc1cccc(-c2cc(C(=O)NCc3ccco3)c3ccccc3n2)c1 | 21µM | i | i | nt | nt | i
COc1ccc2nc(NC(=O)CSc3nnnn3C3CCCCC3)sc2c1 | ? | nt | nt | i | i | nt
CCc1ccc(C2c3c(oc4ccc(F)cc4c3=O)C(=O)N2CCc2ccc(OC)cc2)cc1 (stereo unspecified) | i | nt | nt | nt | i | nt
COc1ccccc1NC(=O)Cn1c(=O)c(CNc2ccccc2)cc2cc(OC)c(OC)cc21 | i | nt | nt | nt | nt | nt
O=C(c1cnn(-c2ccccc2)c1)c1ccccc1O | 2.39µM | ? | ? | i | ? | 3.16µM
O=C(NC1CC2CCCC(C1)N2C(=O)NC1CCCCC1)c1ccc(F)cc1 (stereo unspecified) | i | i | i | nt | nt | i
Fc1cccc(Cl)c1/C=C/c1cnc2ccccc2n1 | 0.13µM | ? | 0.52µM | nt | nt | 4µM
O=C(Nc1nc(-c2ccc3c(c2)OCO3)cs1)C1CC1 | 12µM | ? | 16.4µM | i | 11.2µM | 3.55µM
O=c1[nH]c(CSc2nc3ccccc3[nH]2)nc2c1cnn2-c1ccccc1 | ? | i | i | i | i[1.84 µM] | i
CCCCOC(=O)c1nnc(-c2ccccc2)o1 | 12µM | i | i | nt | nt | i
CCC(C)NC(=O)c1ccc2c(c1)sc1nc(-c3ccc(OC)cc3)cn12 (stereo unspecified) | i | nt | nt | nt | nt | nt
Nc1cccc(NC(=O)c2cccs2)c1 | i | i | i | i | ? | i
COc1cc(/C=C/C(=O)c2ccc3c(c2)OCCO3)cc(Br)c1OCC(=O)N(C)C | 12µM | i | i | nt | nt | i
Cc1cc(Nc2ccc(C)c(Cl)c2)n2nc(Cc3ccccc3)nc2n1 | i | nt | nt | nt | i | nt
SMILES | FLuc counter | NPC1 prom act | ELG1 genotox | Luc counter | SMN2 splice up | Rab9 promoter act
Cc1cc(=O)oc2cc(NC(=O)c3cccc(S(=O)(=O)N(C)C)c3)ccc12 | ? | 1.26µM | ? | nt | nt | 0.891µM
C/C(=N/OC(=O)c1ccc(C(F)(F)F)cc1)c1oc(C)nc1C | 12µM | i | i | nt | nt | i
Cc1ccc(C(=O)CNc2cccc(Cl)c2)cc1 | 2.7µM | i | ? | i | i | ?
O=C(O)c1cc(-c2cc3ccccc3o2)nn1-c1ccccc1 | ? | i | i | i | i | i
CC(=O)N1CCc2c(sc3c2c(=O)n(-c2ccccc2)c(=O)n3CC(=O)c2ccc(F)cc2)C1 | i | nt | nt | nt | i | nt
CCOC(=O)C1CCN(C(=O)/C=C/c2ccccc2)CC1 | 24µM | 1.4µM | i | i | 11µM | 1.1µM
Cc1ccc(/C=C2\C(=N)N3N=C(CC(=O)N4CCOCC4)SC3=NC2=O)o1 | i | i | i | nt | nt | i
COc1ccc(-c2csc(NC(=O)CSc3nc(SC)ns3)n2)cc1 | ? | ? | ? | i | 22.4µM | i

Source: PubChem BioAssay
